# TDP1 cell noCPT – qHTS for Inhibitors of human tyrosyl-DNA phosphodiesterase 1 (TDP1): qHTS in cells in absence of CPT; DT40 Tdp1-/- hTDP1 cells, no CPT, ATP luminescence, 48 h; Potency, µM (titrated, usually from 46.2 µM), actives largely listed as inhibitors; actives 15% (n = 420,000); AID 686978, 2013; also: nearly all actives have a fitted effect of over 55% in size
#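 No-CPT arm: Tdp1-/-;hTDP1 DT40 cells (400/well) plus compounds, incubated ≥48 hr at 37 °C. Readout CellTiter-Glo luminescence.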
# RORg inh – ROR gamma (mouse) transcription inhibition; Potency, µM (titrated, usually from 53.6 µM), hits mostly inhibitors; Drosophila S2 Gal4-RORgamma UAS-luciferase reporter, 20 h; actives 5.4% (n = 310,000); P51450; also: nearly all actives have a fitted effect of over 60% in size
# Target sequence (P51450 whole entry, looked up, the tested form may be a part): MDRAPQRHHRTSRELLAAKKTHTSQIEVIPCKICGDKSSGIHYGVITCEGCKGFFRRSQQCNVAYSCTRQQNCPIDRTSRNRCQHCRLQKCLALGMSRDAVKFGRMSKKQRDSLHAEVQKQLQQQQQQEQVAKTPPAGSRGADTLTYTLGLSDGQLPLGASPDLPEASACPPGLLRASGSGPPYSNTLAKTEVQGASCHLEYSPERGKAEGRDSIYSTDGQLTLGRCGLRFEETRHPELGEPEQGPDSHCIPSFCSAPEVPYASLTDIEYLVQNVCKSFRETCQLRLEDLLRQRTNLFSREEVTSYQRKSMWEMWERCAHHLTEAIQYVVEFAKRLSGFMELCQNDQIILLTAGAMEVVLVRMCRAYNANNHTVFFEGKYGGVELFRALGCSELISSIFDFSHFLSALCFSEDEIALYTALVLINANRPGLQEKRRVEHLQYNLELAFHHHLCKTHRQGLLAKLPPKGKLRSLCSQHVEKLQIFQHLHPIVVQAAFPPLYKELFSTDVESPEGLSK
#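 ROR gamma transcriptional activity was tracked as Gal4-UAS luciferase output in stably transfected Drosophila Schneider cells, with compound added 1 hr before 700 uM copper sulfate induction and a 20 hr ambient-temperature incubation.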
# IL-1B inflam inh – inhibitors of inflammasome signaling (IL-1 beta secretion); activity change, % at 57.5 µM; actives 4.7% (n = 360,000); THP-1 LPS/ATP IL-1B secretion, AlphaLISA, 16 h; stronger effect = lower value; in the data active = activity change below about -50%; inconclusive = mostly about -30% to -49%
#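 THP-1 cells pretreated 1 hr with compounds (up to 57.5 uM final), then stimulated with LPS (250 ng/mL final) plus ATP (1.25 mM final); secreted IL-1B measured by AlphaLISA after 16 hr, decreased signal indicating inhibition.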
# TDP1 cell CPT – growth inhibition of DT40 Tdp1-/-;hTDP1 cells with camptothecin (screen for TDP1 inhibitors); actives 12% (n = 420,000); chicken DT40 Tdp1-/-;hTDP1 cells + 20 nM CPT, ATP luminescence, 48 h; Potency, µM (highest dose often 46.2 µM), most hits filed as inhibitors; AID 686979; also: nearly all actives have a fitted effect of over 55% in size
#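 Chicken DT40 Tdp1-/- cells stably complemented with human TDP1 were seeded at 400 cells/well in medium containing 20 nM camptothecin, exposed to pin-transferred compounds, and grown at 37 °C for at least 48 hr. Viability was read as ATP luminescence.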
# LDHA block – inhibitors of human lactate dehydrogenase A. actives 0.15% (n = 480,000). purified LDHA, NADH/diaphorase-resazurin fluorescence; stronger effect = lower value. activity change, % (values are at about 110 or 230 µM); in the data active = activity change below about -30%; inconclusive = mostly about -25% to -30%
#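 Human LDH5 at 2 nM final in Tris HCl pH 7.4 with 0.06 mM NADH and 0.2 mM pyruvate, reacted 5 minutes at room temperature. Remaining NADH coupled via diaphorase/resazurin; resorufin fluorescence read at 0 and 20 minutes, normalized to enzyme-free and DMSO wells.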
# Gal4-VP16 FLuc – Gal4-VP16 reporter inhibition counter-screen. actives 3.5% (n = 310,000). AID 2546. Drosophila S2 Gal4-VP16 UAS-luciferase, luminescence, 20 h. Potency, µM (titrated, usually from 53.6 µM), actives largely listed as inhibitors;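 also: Gal4-VP16 expression switched on by copper sulfate through the metallothionein promoter; nearly all actives have a fitted effect of over 50% in size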
# A number is an active result; – = inactive; ? = inconclusive; · = no result given; [ ] = dose if it differs, or a comment. Compounds with a hit are over-represented: about 18% of the library has one in this group of screens. Unless noted, calls follow the shape of the dose curve; as a rule, active = well fitted curve in the direction sought with a large enough effect; inconclusive = small, poorly fitted or top-dose-only effect, or another doubt; inactive = no such curve, though single readings can be large; an effect the other way counts as inactive or inconclusive.
SMILES,TDP1 cell noCPT,RORg inh,IL-1B inflam inh,TDP1 cell CPT,LDHA block,Gal4-VP16 FLuc
CC(C)(CC(=O)O)CC(=O)Nc1cccc(C(F)(F)F)c1,·,·,·,·,–,·
COc1ccc(S(=O)(=O)N(CC(=O)NCc2ccncc2)Cc2ccccc2)cc1,12µM,–,–,?,–,–
CC(NS(=O)(=O)c1ccc2c(c1)CCN2C(=O)N1CCCC1)C(=O)Nc1ccccc1 (configuration not stated),·,·,·,·,–,·
COc1ccc(NC(=O)C2(C)Cc3c(-c4cccc(C(F)(F)F)c4)ccnc3O2)cc1OC (configuration not stated),21µM,·,–,16µM,–,·
Cc1cccc(N2CCN(C(=O)C3CCN(S(=O)(=O)c4c(C)noc4/C=C/c4ccccc4F)CC3)CC2C)c1 (configuration not stated),6.5µM,·,·,10µM,–,·
c1ccc(-c2nnc3ccc(N4CCC5(CC4)OCCO5)nn23)cc1,?,–,–,?,–,–
CCOc1ccc(-c2ccc(SC)nn2)cc1,8.2µM,?,?,–,–,?
Cc1cccc(NC(=S)N(Cc2cccs2)Cc2cc3cc(C)ccc3[nH]c2=O)c1,20.6µM,–,–,18.4µM,–,–
CCCOc1ccccc1C(=O)N(Cc1ccc(C)o1)C1CCS(=O)(=O)C1 (configuration not stated),?,–,–,–,–,–
O=C(CSc1ncnc2ccccc12)Nc1ccccc1C(=O)Nc1ccc(Cl)cc1,·,·,·,·,–,·
NC(=O)NC(=O)CN1CCCC(c2nc3ccccc3o2)C1 (configuration not stated),·,·,·,·,–,·
CC(C)[C@H](CN1CCC[C@H]1CN1C(N)=NC[C@@H]1Cc1ccccc1)N1C[C@@H](Cc2ccccc2)N(CCc2ccc(Cl)c(Cl)c2)C1=N,?,·,?,9.2µM,–,·
COc1ccc(-c2n[nH]c(=S)n2CC(C)C)cc1,–,10µM,–,–,–,?
O=C(COc1ccc(F)cc1F)NC1CCCN(c2ncccn2)C1 (configuration not stated),·,·,·,·,–,·
Cc1ccc(/C=C2\SC(=S)N(CCCC(=O)Nc3ccc(O)cc3)C2=O)cc1,–,0.05µM,–,–,–,·
CC(=O)c1c(C)c(C)cc(C)c1C,·,·,·,·,–,·
COc1ccc(-c2cnnc(N/N=C/c3ccc(-c4ccc([N+](=O)[O-])cc4)o3)n2)cc1,1.5µM,–,–,1.2µM,–,–
O=C(NN=Cc1c(O)ccc2ccccc12)c1ccncc1,3.7µM,·,–,4.6µM,–,·
CCOC(=O)c1cn(Cc2cccc(Cl)c2)nn1,–,–,–,–,–,–
O=C(NCC(c1ccco1)N1CCCC1)c1cc2ccccc2oc1=O (configuration not stated),·,·,·,·,–,·
COc1ccc(CNC(=S)N/N=C(\C)c2ccc(OC)cc2)cc1,5.2µM,6.3µM,–,12µM,–,5µM
COc1ccc(-c2cc(C(F)(F)F)nc(SCC(=O)N(C)Cc3cnn(C)c3C)n2)cc1OC,16.4µM,–,–,16.4µM,–,–
Cn1cnc([N+](=O)[O-])c1Oc1ccc2ccccc2c1,?,–,-103,8.2µM,–,?
Cc1nn(CC(=O)O)c2nc(-c3cnn(C)c3C)cc(C(F)F)c12,·,·,·,·,–,·
CC(C)(C)c1ccc(OCCCN2CCCC2)cc1,13µM,–,–,?,–,–
Cc1ccc(-c2cn3cccnc3n2)cc1NC(=O)C(C)(C)Oc1ccc(Cl)cc1,18µM,·,·,?,–,·
CCCCN=C1NN=C(c2c[nH]c3ccccc23)C(C)S1 (configuration not stated),·,·,·,·,–,·
COc1ccc(/C=C(\NC(=O)c2cccs2)C(=O)Nc2cccc3ccccc23)cc1OC,18µM,–,–,?,–,–
